PubChem BioAssay (NCATS)
Records with an inconclusive call do not appear. A number with no mark means an inactive call. Activity calls are given as the source filed them. Calls come from the whole dose curve; as a rule, active = well fitted cell-killing curve with a large enough effect; inconclusive = small, poorly fitted or top-dose-only effect, or effect the other way; inactive = no such curve, though single readings can be large or run the other way. Positions of bridges follow the written chain, without caps; N, C: chain ends. Non-standard residues stand in square brackets, D forms with d. Residues, ends and D or L forms follow the SMILES beside them. ξ: configuration not given here. *: point of attachment. Octanoyl(6-Me) = CCC(C)CCCCC(=O)*; ξThr(3R) = C[C@@H](O)C(N)C(=O)O; dDab = NCC[C@@H](N)C(=O)O; Dab = NCC[C@H](N)C(=O)O

assay: Quantitative High-Throughput drug screen in 47 multiple myeloma cell lines against the NCATS MIPE library collection: PCM6_Riken cell viability assay (AID 1919870); details: CellTiter-Glo ATP, 48 h; series mostly up to 45.8 µM; viability (% of control): at the top concentration; note: nearly all actives have a fitted effect of over 30% in size
Text: PI: Beverly A. Mock Ph.D.
Laboratory of Cancer Biology and Genetics,
Center for Cancer Research, National Cancer Institute,
National Institute of Health, Bethesda, Maryland
Drug resistance and disease progression are common in multiple myeloma (MM) patients, underscoring the need for new therapeutic combinations. […] We hypothesized that effective combinations would reduce MYC expression and enhance p16 activity. […] These preclinical data identify potentially useful drug combinations for evaluation in drug-resistant MM and reveal potential mechanisms of combined drug sensitivity.
Described herein is the primary MIPE qHTS used to cherrypick compounds. Validated compounds were then further tested for potential synergistic activiy.
[1] Peat TJ, Gaikwad SM, Dubois W, Gyabaah-Kessie N, Zhang S, Gorjifard S, Phyo Z, Andres M, Hughitt VK, Simpson RM, Miller MA, Girvin AT, Taylor A, Williams D, D'Antonio N, Zhang Y, Rajagopalan A, Flietner E, Wilson K, Zhang X, Shinn P, Klumpp-Thomas C, McKnight C, Itkin Z, Chen L, Kazandijian D, Zhang J, Michalowski AM, Simmons JK, Keats J, Thomas CJ, Mock BA. Drug combinations identified by high-throughput screening promote cell cycle transition and upregulate Smad pathways in myeloma. Cancer Lett. 2023 Aug 1;568:216284. doi: 10.1016/j.canlet.2023.216284. Epub 2023 Jun 24. PMID: 37356470; PMCID: PMC10408729.
SEQUENCE No. (e.g., 1, 2, 3, etc.); […] (e.g., Cells, Incubation, Reagent, etc.); VALUE and DESCRIPTION.
1; Cells; 5 uL; white, solid bottom 1536-well Greiner assay plate.
2; Compounds; 23 nL; Kalypsis pin tool (Wako USA) equipped with a 1536-well pin head to transfer to the assay plates.
3; Incubation; 48 hours; 37C incubation.
4; Reagent;5uL; CellTiter Glo (Promega).
5; Detector; 425V; Luminescence; Viewlux PerkinElmer.
NOTES (numbers refer to Sequence numbers above)
1. The cell-based screening methods employed in this study were like those previously published. Briefly, the corresponding myeloma cell lines were screened in 1,536-well plates with 500 cells, 5-uL per well for inhibition of cell viability (assessed by measuring ATP levels with CellTiterGlo).
2. NCATS MIPE 4.0 library of approved and investigational drugs were added using the Kalypsis pin tool. Wells treated with DMSO only for 100% viability and media only for 0% viability were used as controls.
3. The assay plates were covered and incubated for 48 hours in a 37C, 5% CO2 incubator with controlled humidity.
4. After 48 hours, CellTilter-GloTM luminescent substrate mix (Promega) reagent was added to the assay plate and plates we incubated for 5 min at room temperature.
5. Signal was measured as median relative luminescence units on a ViewLux (PerkinElmer) multiplate reader.
[1] Heske CM, Davis MI, Baumgart JT, Wilson K, Gormally MV, Chen L, Zhang X, Ceribelli M, Duveau DY, Guha R, Ferrer M, Arnaldez FI, Ji J, Tran HL, Zhang Y, Mendoza A, Helman LJ, Thomas CJ. Matrix Screen Identifies Synergistic Combination of PARP Inhibitors and Nicotinamide Phosphoribosyltransferase (NAMPT) Inhibitors in Ewing Sarcoma. Clin Cancer Res. 2017 Dec 1;23(23):7301-7311. doi: 10.1158/1078-0432.CCR-17-1121. Epub 2017 Sep 12. PMID: 28899971; PMCID: PMC6636827.
Potency is the fitted concentration of half-maximal effect.

| SMILES | Potency | viability (% of control) |
| --- | --- | --- |
| CO[C@@H]1[C@@H](O)[C@H](O)[C@@H](n2c3c(Cl)cccc3c3c4c(c5c6cccc(Cl)c6[nH]c5c32)C(=O)NC4=O)O[C@@H]1CO | 1480 nM (active) | – |
| Oc1ccc(-c2ccc(-c3cc(Nc4cccc(CNC5CC5)c4)n[nH]3)cc2)c(O)c1 | 590 nM (active) | – |
| OC[C@H]1OC(O)C[C@@H](O)[C@H]1O (stereo not given in full) | – | 113% |
| COc1ccc([C@@H]2CNC(=O)C2)cc1OC1CCCC1 | 1480 nM (active) | – |
| CCOC(=O)[C@H](CCc1ccccc1)N[C@@H](C)C(=O)N1[C@@H](C(=O)O)C[C@H]2CCC[C@@H]21 | 8330 nM (active) | – |
| C=Cc1c(C)c2cc3nc(cc4[nH]c(cc5nc(cc1[nH]2)C(C)=C5CCC(=O)O)c(CCC(=O)OC)c4C)[C@@]1(C)C3=CC=C(C(=O)OC)[C@H]1C(=O)OC | 83.3 nM (active) | – |
| Cc1cnc(Nc2ccc(CN3CCOCC3)cc2)nc1Nc1cccc(S(=O)(=O)NC(C)(C)C)c1 | 5260 nM (active) | – |
| O=c1[nH]c(=O)n([C@H]2C[C@@H](O)[C@@H](CO)O2)cc1F | 14800 nM (active) | – |
| CC(=O)O[C@]1(C(C)=O)CC[C@H]2[C@@H]3C=C(C)C4=CC(=O)CC[C@]4(C)[C@@H]3CC[C@@]21C | 6620 nM (active) | – |
| c1ccc(CNc2nc(NCc3ccccc3)c3ccccc3n2)cc1 | 8330 nM (active) | – |
| CCC(C)CCCCC(=O)N[C@@H](CCN)C(=O)NC(C(=O)N[C@H](CCN)C(=O)N[C@@H]1CCNC(=O)C([C@@H](C)O)NC(=O)[C@@H](CCN)NC(=O)[C@@H](CCN)NC(=O)[C@@H](CC(C)C)NC(=O)[C@H](Cc2ccccc2)NC(=O)[C@H](CCN)NC1=O)[C@@H](C)O (stereo partly drawn) ({Octanoyl(6-Me)}-[Dab][ξThr(3R)][dDab][dDab][Dab]F[dL][dDab][dDab][ξThr(3R)]; lactam 4-C) | – | 107% |
| CCC[C@H]1C[C@H](C(=O)N[C@@H]([C@@H]2O[C@@H](SC)[C@@H](O)[C@@H](O)[C@@H]2O)[C@H](C)Cl)N(C)C1 | – | 120% |
| Cc1cncc2cccc(S(=O)(=O)N3CCCN(C(=O)CN)C[C@@H]3C)c12 | 20900 nM (active) | – |
| COc1cc(OC)c(C=CS(=O)(=O)Cc2ccc(OC)c(NCC(=O)O)c2)c(OC)c1 | 418 nM (active) | – |
| Cc1[nH]c(C=C2C(=O)Nc3ccccc32)c(C)c1CCC(=O)O | 10500 nM (active) | – |
| O=C1NCCc2[nH]c(-c3ccncc3)cc21 | 1660 nM (active) | – |
| C#C[C@]1(O)CC[C@@H]2[C@@H]3CCC4=CC(=O)CC[C@@H]4[C@H]3CC[C@@]21CC | – | 83.4% |
| CC(=O)OCC(=O)[C@@]1(O)CC[C@H]2[C@@H]3CCC4=CC(=O)CC[C@]4(C)[C@@H]3C(=O)C[C@@]21C | – | 111% |
| C=CCNC1=C2C[C@@H](C)C[C@H](OC)[C@@H](O)[C@@H](C)C=C(C)[C@H](OC(N)=O)[C@@H](OC)C=CC=C(C)C(=O)NC(=CC1=O)C2=O | 1480 nM (active) | – |
| O=C(CN1C(=O)C2(CCCC2)NC[C@H]1c1cc(F)cc(F)c1)Nc1ccc2c(c1)C[C@@]1(C2)C(=O)Nc2ncccc21 | – | 133% |

| SMILES | Potency | viability (% of control) |
| --- | --- | --- |
| C[C@H]1[C@@H](OC(=O)CCC(=O)O)O[C@@H]2O[C@@]3(C)CC[C@@H]4[C@H](C)CC[C@@H]1[C@@]24OO3 | 5900 nM (active) | – |
| CC(C)C[C@H](NC(=O)[C@@H](NC(=O)c1cccc(-c2ccccc2)n1)[C@@H](C)O)B(O)O | 23.5 nM (active) | – |
| O=C(C=CC#Cc1cccc(NS(=O)(=O)c2ccccc2)c1)NO | 1660 nM (active) | – |
| COc1cccc2c1C(=O)c1c(O)c3c(c(O)c1C2=O)C[C@@](O)(C(=O)CO)C[C@@H]3O[C@H]1C[C@H](N)[C@@H](O)[C@H](C)O1 | 209 nM (active) | – |
| CCCCCCCCCCCC(CC1OC(=O)C1CCCCCC)OC(=O)C(CC(C)C)NC=O (stereo not given) | 4690 nM (active) | – |
| C=CC(=O)Nc1cc(NC(=O)c2ccc(C)c(NC(=O)c3ccno3)c2)cc(C(F)(F)F)c1 | 16600 nM (active) | – |
| C=CC[C@@H]1C=C(C)C[C@H](C)C[C@H](OC)[C@H]2O[C@@](O)(C(=O)C(=O)N3CCCC[C@H]3C(=O)O[C@H](C(C)=C[C@@H]3CC[C@H](O)[C@H](OC)C3)[C@@H](C)[C@@H](O)CC1=O)[C@@H](C)C[C@@H]2OC | 935 nM (active) | – |
| C=CCNc1c(O)cc2c(O)c1C[C@@H](C)C[C@H](OC)[C@@H](O)[C@@H](C)C=C(C)[C@H](OC(N)=O)[C@@H](OC)C=CC=C(C)C(=O)N2 | 833 nM (active) | – |
| O=C1NC(=O)[C@@H](c2cn3c4c(cccc24)CCC3)[C@H]1c1c[nH]c2ccccc12 | 5900 nM (active) | – |
| NC(=O)c1ncn([C@@H]2O[C@H](CO)[C@@H](O)[C@@H]2O)c1O | – | 92.5% |
| CC(C)(O)[C@H]1CC[C@@](C)([C@H]2[C@@H](O)C[C@@]3(C)[C@@H]4C[C@H](O[C@@H]5O[C@H](CO)[C@@H](O)[C@H](O)[C@@H]5O)[C@H]5C(C)(C)[C@@H](O[C@@H]6OC[C@@H](O)[C@H](O)[C@@H]6O)CC[C@@]56C[C@@]46CC[C@]23C)O1 | – | 124% |
| CC(C)OC(=O)[C@H](C)N[P@](=O)(OC[C@H]1O[C@@H](n2ccc(=O)[nH]c2=O)[C@](C)(F)[C@H]1O)Oc1ccccc1 | – | 97.5% |
| Cc1ncc(-c2ccnc(Nc3ccc(S(C)(=O)=O)cc3)n2)n1C(C)C | 743 nM (active) | – |
| CC(C(C)N1CC(=O)NC(=O)C1)N1CC(=O)NC(=O)C1 (stereo not given) | – | 128% |
| CC1(C)[C@H](O[C@H]2O[C@H](C(=O)O)[C@@H](O)[C@H](O)[C@H]2O[C@@H]2O[C@H](C(=O)O)[C@@H](O)[C@H](O)[C@H]2O)CC[C@@]2(C)[C@H]1CC[C@]1(C)[C@H]2C(=O)C=C2[C@H]3C[C@@](C)(C(=O)O)CC[C@]3(C)CC[C@]21C | – | 141% |
| Cn1cnc(=N)c2[nH]cnc21 | 235 nM (active) | – |
| O=C(O)C=Cc1ccc(Cn2ccnc2)cc1 | – | 113% |
| CC(Oc1ccc(O)cc1)(P(=O)(O)O)P(=O)(O)O | – | 91.3% |
| CC(C)[C@H](CO)Nc1nc(Nc2cccc(Cl)c2)c2ncn(C(C)C)c2n1 | 16600 nM (active) | – |
| C[C@H](NCc1ccc2c(c1)nc(NC(=O)c1ccc(-c3cn[nH]c3)s1)n2CCc1ccccc1)C(C)(C)C | 418 nM (active) | – |
